According to PubChem BioAssay (EPA / NIEHS):
Active and inactive are the calls of the source. The calls were made as follows: active = hit-call score of the fitted dose curve at least 0.9, where 1 is the maximum; inactive = score below 0.9.

Experiments:
[1] = BSK_hDFCGF_SRB: Viability Assessment in the BioMAP Diversity Plus: hDFCGF Assay (AID 2283061); details: primary human foreskin fibroblasts;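 also: cells exposed to compound for 24 h before the read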
Method in brief: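 Viability was read as total protein: after 10% TCA fixation, wells were stained with 0.1% sulforhodamine B and read at 560 nm. Primary human foreskin fibroblasts were dosed for 24 h, with bidirectional fitting versus DMSO.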

[2] = read-out: TIMP metallopeptidase inhibitor 1 (TIMP1), TIMP1 (gene 7076); assay: BSK_hDFCGF_TIMP1: BioMAP Diversity Plus: hDFCGF Assay for TIMP metallopeptidase inhibitor 1 (TIMP1) Biomarker Activity (AID 2283062); details: primary human foreskin fibroblasts; actives raise or lower the signal
Method in brief: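 TIMP-1 measured by ELISA 24 h after chemical dosing of primary human skin fibroblasts, with gain or loss fitted relative to DMSO. Parallel SRB staining (560 nm) monitored overt cytotoxicity.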

[3] = read-out: Monokine induced gamma interferon (MIG), CXCL9 (gene 4283); assay: BSK_hDFCGF_MIG: BioMAP Diversity Plus: hDFCGF Assay for Monokine induced gamma interferon (MIG) Biomarker Activity (AID 2283063); details: primary human foreskin fibroblasts; actives raise or lower the signal
Method in brief: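 Human primary foreskin fibroblasts in the hDFCGF system, exposed to test chemical for 24 h; MIG measured by ELISA. Bidirectional curve fitting against DMSO negative control as activity baseline.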

[4] = read-out: Matrix Metallopeptidase 1 (MMP1), MMP1 (gene 4312); assay: BSK_hDFCGF_MMP1: BioMAP Diversity Plus: hDFCGF Assay for Matrix Metallopeptidase 1 (MMP1) Biomarker Activity (AID 2283064); details: primary human foreskin fibroblasts; actives raise or lower the signal
Method in brief: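 MMP1 levels quantified by ELISA 24 h after dosing human dermal fibroblast cultures, with parallel SRB total-protein staining for overt cytotoxicity. Data fitted in both directions against DMSO baseline.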

[5] = read-out: Vascular cell adhesion molecule 1 (VCAM1), VCAM1 (gene 7412); assay: BSK_hDFCGF_VCAM1: BioMAP Diversity Plus: hDFCGF Assay for Vascular cell adhesion molecule 1 (VCAM1) Biomarker Activity (AID 2283065); details: primary human foreskin fibroblasts; actives raise or lower the signal;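 as to AC50: VCAM-1 protein level quantified by ELISA after 24 h chemical exposure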
Method in brief: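 ELISA readout of VCAM-1 on human dermal fibroblast primary cultures, 24 h after chemical exposure. Gain or loss of signal fitted in both directions against DMSO baseline.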

[6] = read-out: Plasminogen activator inhibitor-1 (PAI1), SERPINE1 (gene 5054); assay: BSK_hDFCGF_PAI1: BioMAP Diversity Plus: hDFCGF Assay for Plasminogen activator inhibitor-1 (PAI1) Biomarker Activity (AID 2283066); details: primary human foreskin fibroblasts; actives raise or lower the signal
Method in brief: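 Human skin fibroblast cultures receive chemical for 24 h before PAI-1 is measured by ELISA; signal changes are fitted bidirectionally against DMSO-treated wells.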

[7] = read-out: Intercellular Adhesion Molecule 1 (ICAM1), ICAM1 (gene 3383); assay: BSK_KF3CT_ICAM1: BioMAP Diversity Plus: KF3CT Assay for Intercellular Adhesion Molecule 1 (ICAM1) Biomarker Activity (AID 2283067); details: primary human keratinocytes with fibroblasts; actives raise or lower the signal
Method in brief: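 Cell-surface ICAM-1 was measured by ELISA 24 h after dosing primary human skin keratinocytes co-cultured with fibroblasts. Parallel SRB staining tracked overt cytotoxicity. Gain or loss of signal was fitted relative to DMSO.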

[8] = read-out: Interferon-gamma inducible Protein 10 (IP10), CXCL10 (gene 3627); assay: BSK_KF3CT_IP10: BioMAP Diversity Plus: KF3CT Assay for Interferon-gamma inducible Protein 10 (IP10) Biomarker Activity (AID 2283068); details: primary human keratinocytes with fibroblasts; actives raise or lower the signal
Method in brief: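 KF3CT co-culture (keratinocytes + foreskin fibroblasts), 24 h compound, IP-10 by ELISA; bidirectional fit vs DMSO baseline.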

[9] = BSK_KF3CT_SRB: Viability Assessment in the BioMAP Diversity Plus: KF3CT Assay (AID 2283069); details: primary human keratinocytes with fibroblasts;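 also: total protein by sulforhodamine B staining as a cytotoxicity measure; read 24 h after compound addition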
Method in brief: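 Cytotoxicity was gauged by SRB staining (0.1% SRB, 10% TCA fixation, 560 nm) of parallel cultures at 24 h. The cells were primary human skin keratinocytes co-cultured with fibroblasts, and activity was fitted in both directions against DMSO.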

[10] = read-out: Interleukin-1 alpha (IL1a), IL1A (gene 3552); assay: BSK_KF3CT_IL1a: BioMAP Diversity Plus: KF3CT Assay for Interleukin-1 alpha (IL1a) Biomarker Activity (AID 2283070); details: primary human keratinocytes with fibroblasts; actives raise or lower the signal
Method in brief: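 IL-1a was detected by ELISA 24 h after chemical treatment of a co-culture of human skin keratinocytes and foreskin fibroblasts. Gain or loss of signal was fitted against the DMSO baseline.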

[11] = read-out: TIMP metallopeptidase inhibitor 2 (TIMP2), TIMP2 (gene 7077); assay: BSK_KF3CT_TIMP2: BioMAP Diversity Plus: KF3CT Assay for TIMP metallopeptidase inhibitor 2 (TIMP2) Biomarker Activity (AID 2283071); details: primary human keratinocytes with fibroblasts; actives raise or lower the signal
Method in brief: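 Measurements come from ELISA detection of TIMP-2 at 24 hours in a dosed human keratinocyte and foreskin fibroblast co-culture. DMSO serves as negative control and baseline.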

[12] = read-out: Transforming growth factor beta 1 (TGFb1), TGFB1 (gene 7040); assay: BSK_KF3CT_TGFb1: BioMAP Diversity Plus: KF3CT Assay for Transforming growth factor beta 1 (TGFb1) Biomarker Activity (AID 2283072); details: primary human keratinocytes with fibroblasts; actives raise or lower the signal
Method in brief: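 TGF-b1 ELISA on a 24 h dosed co-culture of human keratinocytes and foreskin fibroblasts; cytotoxicity tracked in parallel cultures by SRB staining.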

[13] = read-out: C-C motif chemokine 2 (Homo sapiens) (UniProt P13500); assay: BSK_KF3CT_MCP1: BioMAP Diversity Plus: KF3CT Assay for Monocyte Chemoattractant Protein 1 (MCP1/CCL2) Biomarker Activity (AID 2283073); details: primary human keratinocytes with fibroblasts; actives raise or lower the signal
Method in brief: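 ELISA read-out of MCP-1, 24 h post-dose, in primary human skin keratinocytes co-cultured with fibroblasts. Parallel SRB staining monitors cytotoxicity; changes fitted both directions relative to DMSO.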

[14] = read-out: Matrix Metallopeptidase 9 (MMP9), MMP9 (gene 4318); assay: BSK_KF3CT_MMP9: BioMAP Diversity Plus: KF3CT Assay for Matrix Metallopeptidase 9 (MMP9) Biomarker Activity (AID 2283074); details: primary human keratinocytes with fibroblasts; actives raise or lower the signal;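 as to AC50: MMP9 protein level quantified by ELISA in the co-culture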
Method in brief: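 MMP-9 quantified by ELISA after 24 h chemical treatment of primary human skin keratinocyte/fibroblast co-cultures; gain or loss fitted against DMSO, with parallel SRB staining (0.1% SRB, 560 nm) for overt cytotoxicity.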

[15] = read-out: urokinase plasminogen activator (uPA), PLAU (gene 5328); assay: BSK_KF3CT_uPA: BioMAP Diversity Plus: KF3CT Assay for urokinase plasminogen activator (uPA) Biomarker Activity (AID 2283075); details: primary human keratinocytes with fibroblasts; actives raise or lower the signal
Method in brief: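 ELISA read-out of uPA 24 h after dosing human skin keratinocytes co-cultured with foreskin fibroblasts. Signal change fitted both ways relative to DMSO; sulforhodamine B on parallel cultures marks overt cytotoxicity.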

CD40, CD40 (gene 958) = assay: BSK_LPS_CD40: BioMAP Diversity Plus: LPS Assay for CD40 Biomarker Activity (AID 2283076); details: primary human HUVEC with PBMC; actives raise or lower the signal
Method in brief: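 In the LPS system of human endothelial cells with peripheral blood mononuclear cells, CD40 levels were read by ELISA 24 h post-treatment. Signal changes in either direction were fitted against the DMSO baseline, with parallel SRB protein staining.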

[16] = read-out: E-selectin (Homo sapiens) (UniProt P16581); assay: BSK_LPS_Eselectin: BioMAP Diversity Plus: LPS Assay for Eselectin Biomarker Activity (AID 2283077); details: primary human HUVEC with PBMC; actives raise or lower the signal
Method in brief: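 E-selectin ELISA on LPS-stimulated endothelial cell/PBMC co-cultures, read 24 h post-treatment; gains and losses fitted against DMSO. Parallel SRB staining (0.1% SRB after 10% TCA fixation, 560 nm) flags overt cytotoxicity.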

[17] = read-out: Interleukin-8 (IL8), CXCL8 (gene 3576); assay: BSK_LPS_IL8: BioMAP Diversity Plus: LPS Assay for Interleukin-8 (IL8) Biomarker Activity (AID 2283078); details: primary human HUVEC with PBMC; actives raise or lower the signal
Method in brief: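 ELISA read-out of IL-8 after 24 h chemical treatment of LPS-activated endothelial/PBMC human primary co-cultures. Changes either up or down relative to DMSO; overt cytotoxicity checked by sulforhodamine B staining in parallel wells.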

[18] = BSK_LPS_SRB: Viability Assessment in the BioMAP Diversity Plus: LPS Assay (AID 2283079); details: primary human HUVEC with PBMC;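 also: total protein by sulforhodamine B absorbance as a cytotoxicity measure; measured one day after compound addition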
Method in brief: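 SRB viability endpoint: cells fixed with 10% TCA, stained with 0.1% SRB, read at 560 nm, 24 h post-dose. HUVEC/PBMC co-culture; signal change in either direction scored relative to DMSO.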

[19] = read-out: Interleukin-1 alpha (IL1a), IL1A (gene 3552); assay: BSK_LPS_IL1a: BioMAP Diversity Plus: LPS Assay for Interleukin-1 alpha (IL1a) Biomarker Activity (AID 2283080); details: primary human HUVEC with PBMC; actives raise or lower the signal
Method in brief: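 Readout is IL-1a level by ELISA, 24 h post-dose, fitted as gain or loss relative to DMSO. System: LPS-activated human primary co-culture of vascular endothelium and peripheral blood mononuclear cells, with parallel SRB total-protein cytotoxicity.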

Measured: AC50

Chain of E-selectin (Homo sapiens) (P16581 whole entry, looked up): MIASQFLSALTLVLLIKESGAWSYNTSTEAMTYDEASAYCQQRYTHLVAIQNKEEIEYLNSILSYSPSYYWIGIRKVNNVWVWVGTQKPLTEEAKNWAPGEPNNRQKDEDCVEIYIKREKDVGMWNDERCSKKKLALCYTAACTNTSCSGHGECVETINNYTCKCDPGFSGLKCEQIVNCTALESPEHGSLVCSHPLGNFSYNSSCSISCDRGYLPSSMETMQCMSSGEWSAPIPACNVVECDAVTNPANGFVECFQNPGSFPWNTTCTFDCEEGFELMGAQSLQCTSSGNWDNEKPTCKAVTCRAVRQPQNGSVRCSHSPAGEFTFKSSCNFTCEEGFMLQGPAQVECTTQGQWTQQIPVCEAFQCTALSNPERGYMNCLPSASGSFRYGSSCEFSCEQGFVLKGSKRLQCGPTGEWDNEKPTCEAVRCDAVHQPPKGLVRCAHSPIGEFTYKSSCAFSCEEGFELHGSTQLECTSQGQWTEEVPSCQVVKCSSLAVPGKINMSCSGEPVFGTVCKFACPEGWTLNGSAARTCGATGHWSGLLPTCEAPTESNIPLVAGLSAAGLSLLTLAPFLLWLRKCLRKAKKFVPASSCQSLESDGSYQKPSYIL

Cc1cccc(O)c1C
inactive: [1] | [2] | [3] | [4] | [5] | [6] | [7] | [8] | [9] | [10] | [11] | [12] | [13] | [14] | [15] | CD40, CD40 (gene 958) | [16] | [17] | [18] | [19]

OC[C@H]1O[C@@](CO)(O[C@H]2O[C@H](CO)[C@@H](O)[C@H](O)[C@H]2O)[C@@H](O)[C@@H]1O
inactive: [1] | [2] | [3] | [4] | [5] | [6] | [7] | [8] | [9] | [10] | [11] | [12] | [13] | [14] | [15] | CD40, CD40 (gene 958) | [16] | [17] | [18] | [19]

CCOc1ccc2[nH]cc(C(=O)NCc3ccccc3)c(=O)c2n1
inactive: [1] | [2] | [3] | [4] | [5] | [6] | [7] | [8] | [9] | [10] | [11] | [12] | [13] | [14] | [15] | CD40, CD40 (gene 958) | [16] | [17] | [18] | [19]

COc1cc2c(c(OC)c1OC)-c1ccc(OC)c(=O)cc1[C@@H](NC(C)=O)CC2
inactive: [1] | [2] | [3] | [6] | [7] | [8] | [9] | [10] | [11] | [12] | [13] | [15] | [16] | [17]
active: [4] 2.82 µM | [5] 2.32 µM | [14] 548 nM | CD40, CD40 (gene 958) 148 nM | [18] 245 nM | [19] 827 nM
